# Experimental data published in PMC7862700, “An all-to-all approach to the identification of sequence-specific readers for epigenetic DNA modifications on cytosine”.
# Assays:
# Test in all cases: DAPPL (digital affinity profiling via proximity ligation, sequencing); 10 mM Tris-HCl pH 7.5, 50 mM NaCl, 1 mM DTT, 4% glycerol, room temperature, 30 min; GST-TFs on glutathione beads, 16-mer random dsDNA library, 0.1% formaldehyde crosslink after washing; high values mean tight binding
# Details in all cases: protein: recombinant; tags: N-terminal GST; dsDNA, one strand shown
# ERF = target: T1, ERF (Homo sapiens, UniProt P50548 1-548)
# T1 sequence: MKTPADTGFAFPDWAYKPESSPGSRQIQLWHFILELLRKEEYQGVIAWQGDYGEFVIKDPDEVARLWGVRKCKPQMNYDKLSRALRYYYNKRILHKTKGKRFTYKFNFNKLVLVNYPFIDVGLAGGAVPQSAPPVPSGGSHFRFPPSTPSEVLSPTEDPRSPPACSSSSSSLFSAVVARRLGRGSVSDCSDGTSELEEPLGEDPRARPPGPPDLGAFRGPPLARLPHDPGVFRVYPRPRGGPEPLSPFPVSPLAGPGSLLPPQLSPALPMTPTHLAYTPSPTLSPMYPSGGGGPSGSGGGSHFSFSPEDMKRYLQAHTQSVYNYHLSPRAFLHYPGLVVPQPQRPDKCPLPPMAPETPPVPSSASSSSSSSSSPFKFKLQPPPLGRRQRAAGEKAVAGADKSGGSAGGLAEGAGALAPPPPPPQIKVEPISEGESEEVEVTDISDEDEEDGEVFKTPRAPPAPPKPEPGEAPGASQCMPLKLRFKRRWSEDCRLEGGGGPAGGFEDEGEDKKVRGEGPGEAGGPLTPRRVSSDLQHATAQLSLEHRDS
# Outline: (§1)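 Binding signal is defined as a hexamer's read frequency for one factor over its frequency for the tag-only sample. To obtain reads, GST-fused human transcription factors were expressed in yeast, captured on glutathione beads, barcoded with DNA and pooled with that sample. Pools met 200 nmole of a 16-mer random double-stranded DNA library in Tris/NaCl/DTT/glycerol buffer for 30 min at room temperature before washing, 0.1% formaldehyde crosslinking, proximity ligation (BsaI/T4 ligase, 1 h, 37 °C), PCR and Illumina NextSeq500 sequencing.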
# ETV3L = target: T2, ETV3L (Homo sapiens, UniProt Q6ZN32 1-361)
# T2 sequence: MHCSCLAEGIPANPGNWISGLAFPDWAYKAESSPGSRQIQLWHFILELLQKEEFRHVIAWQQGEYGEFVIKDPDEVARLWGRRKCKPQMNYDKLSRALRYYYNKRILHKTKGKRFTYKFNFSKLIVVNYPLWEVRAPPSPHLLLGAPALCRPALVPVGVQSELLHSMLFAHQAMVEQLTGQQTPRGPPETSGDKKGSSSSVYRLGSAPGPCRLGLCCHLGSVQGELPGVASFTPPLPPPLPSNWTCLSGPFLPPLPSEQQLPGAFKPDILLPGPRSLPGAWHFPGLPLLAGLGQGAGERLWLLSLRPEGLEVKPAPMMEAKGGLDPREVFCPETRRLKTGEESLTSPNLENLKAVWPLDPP
# Outline: as §1
# ETS2 = target: T3, ETS2 (Homo sapiens, UniProt P15036 1-469)
# T3 sequence: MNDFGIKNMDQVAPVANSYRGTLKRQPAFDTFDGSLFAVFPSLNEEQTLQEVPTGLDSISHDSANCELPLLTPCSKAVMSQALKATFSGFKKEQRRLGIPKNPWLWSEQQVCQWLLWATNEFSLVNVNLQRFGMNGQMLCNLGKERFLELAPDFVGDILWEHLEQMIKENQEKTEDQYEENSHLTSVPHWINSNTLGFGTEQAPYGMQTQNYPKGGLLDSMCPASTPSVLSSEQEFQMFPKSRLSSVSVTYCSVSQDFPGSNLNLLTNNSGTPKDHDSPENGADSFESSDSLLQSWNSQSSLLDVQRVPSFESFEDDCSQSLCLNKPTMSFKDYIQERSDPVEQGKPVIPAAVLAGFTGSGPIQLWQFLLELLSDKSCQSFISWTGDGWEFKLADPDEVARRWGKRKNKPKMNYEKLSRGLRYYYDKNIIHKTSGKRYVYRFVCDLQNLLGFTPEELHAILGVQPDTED
# Outline: as §1
# SPDEF = target: T4, SPDEF (Homo sapiens, UniProt O95238 1-335)
# T4 sequence: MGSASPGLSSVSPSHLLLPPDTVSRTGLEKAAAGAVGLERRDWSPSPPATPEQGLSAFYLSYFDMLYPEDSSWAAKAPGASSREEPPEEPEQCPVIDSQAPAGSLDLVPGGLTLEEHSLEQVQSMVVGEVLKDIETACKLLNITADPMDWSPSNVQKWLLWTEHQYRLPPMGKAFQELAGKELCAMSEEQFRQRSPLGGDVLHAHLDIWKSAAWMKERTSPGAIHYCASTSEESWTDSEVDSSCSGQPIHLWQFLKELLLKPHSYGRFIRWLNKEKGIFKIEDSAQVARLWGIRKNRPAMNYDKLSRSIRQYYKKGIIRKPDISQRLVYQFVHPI
# Outline: as §1
# ETV7 = target: T5, ETV7 (Homo sapiens, UniProt Q9Y603 1-341)
# T5 sequence: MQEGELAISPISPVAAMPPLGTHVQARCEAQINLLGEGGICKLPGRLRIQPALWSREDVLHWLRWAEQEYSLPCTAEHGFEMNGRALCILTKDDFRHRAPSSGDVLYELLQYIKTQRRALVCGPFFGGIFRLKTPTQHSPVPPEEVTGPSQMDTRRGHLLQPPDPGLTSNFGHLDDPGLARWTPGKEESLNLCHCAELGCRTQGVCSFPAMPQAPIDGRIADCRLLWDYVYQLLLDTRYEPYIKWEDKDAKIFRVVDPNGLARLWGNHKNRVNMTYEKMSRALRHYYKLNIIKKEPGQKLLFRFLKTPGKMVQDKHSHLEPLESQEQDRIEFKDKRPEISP
# Outline: as §1
# ELF5 = target: T6, ELF5 (Homo sapiens, UniProt Q9UKW6-2 1-255)
# T6 sequence: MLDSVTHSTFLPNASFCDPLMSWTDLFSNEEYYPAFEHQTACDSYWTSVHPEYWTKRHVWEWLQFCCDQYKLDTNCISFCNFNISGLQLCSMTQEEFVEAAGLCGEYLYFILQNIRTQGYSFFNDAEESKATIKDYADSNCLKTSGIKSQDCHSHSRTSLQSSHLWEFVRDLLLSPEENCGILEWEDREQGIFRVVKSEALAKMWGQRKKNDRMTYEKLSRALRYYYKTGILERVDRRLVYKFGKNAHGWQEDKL
# Outline: as §1
# ETV3 = target: T7, ETV3 (Homo sapiens, UniProt P41162-2 1-143)
# T7 sequence: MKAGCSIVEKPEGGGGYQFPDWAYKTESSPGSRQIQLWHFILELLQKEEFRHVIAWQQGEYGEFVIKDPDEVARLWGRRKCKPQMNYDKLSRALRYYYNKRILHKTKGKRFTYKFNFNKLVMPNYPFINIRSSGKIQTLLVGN
# Outline: as §1
# ETV6 = ETV6 (Homo sapiens, UniProt P41212 1-452)
# ETV6, sequence (P41212 whole entry): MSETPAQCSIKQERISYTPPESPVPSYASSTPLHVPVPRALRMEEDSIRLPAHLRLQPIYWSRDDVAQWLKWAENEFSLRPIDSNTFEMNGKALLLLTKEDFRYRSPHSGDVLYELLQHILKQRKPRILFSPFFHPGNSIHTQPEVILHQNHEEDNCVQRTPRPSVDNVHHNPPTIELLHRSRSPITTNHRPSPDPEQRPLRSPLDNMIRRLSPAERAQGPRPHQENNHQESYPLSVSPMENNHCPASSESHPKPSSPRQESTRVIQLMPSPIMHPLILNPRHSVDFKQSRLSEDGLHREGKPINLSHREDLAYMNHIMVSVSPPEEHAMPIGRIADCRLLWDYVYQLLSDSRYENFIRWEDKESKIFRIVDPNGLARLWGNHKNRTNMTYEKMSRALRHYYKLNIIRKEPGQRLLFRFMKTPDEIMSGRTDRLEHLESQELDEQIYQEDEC
# Outline: as §1
Sequence,binding signal (ERF),binding signal (ETV3L),binding signal (ETS2),binding signal (SPDEF),binding signal (ETV7),binding signal (ELF5),binding signal (ETV3),binding signal (ETV6)
CTATCT,"1.42 fold enrichment (6-mer frequency, TF over GST control)","1.39 fold enrichment (6-mer frequency, TF over GST control)","1.39 fold enrichment (6-mer frequency, TF over GST control)","1.3 fold enrichment (6-mer frequency, TF over GST control)","1.4 fold enrichment (6-mer frequency, TF over GST control)","1.3 fold enrichment (6-mer frequency, TF over GST control)","1.28 fold enrichment (6-mer frequency, TF over GST control)","1.32 fold enrichment (6-mer frequency, TF over GST control)"
CGCTTT,"1.24 fold enrichment (6-mer frequency, TF over GST control)","1.26 fold enrichment (6-mer frequency, TF over GST control)","1.36 fold enrichment (6-mer frequency, TF over GST control)","1.2 fold enrichment (6-mer frequency, TF over GST control)","1.4 fold enrichment (6-mer frequency, TF over GST control)","1.25 fold enrichment (6-mer frequency, TF over GST control)","1.3 fold enrichment (6-mer frequency, TF over GST control)","1.31 fold enrichment (6-mer frequency, TF over GST control)"
ATATCC,"2.67 fold enrichment (6-mer frequency, TF over GST control)","2.57 fold enrichment (6-mer frequency, TF over GST control)","2.76 fold enrichment (6-mer frequency, TF over GST control)","4.48 fold enrichment (6-mer frequency, TF over GST control)","2.25 fold enrichment (6-mer frequency, TF over GST control)","3.58 fold enrichment (6-mer frequency, TF over GST control)","2.89 fold enrichment (6-mer frequency, TF over GST control)","2.64 fold enrichment (6-mer frequency, TF over GST control)"
TTGTGC,"1.31 fold enrichment (6-mer frequency, TF over GST control)","1.12 fold enrichment (6-mer frequency, TF over GST control)","1.17 fold enrichment (6-mer frequency, TF over GST control)","1.15 fold enrichment (6-mer frequency, TF over GST control)","1.08 fold enrichment (6-mer frequency, TF over GST control)","1.23 fold enrichment (6-mer frequency, TF over GST control)","1.15 fold enrichment (6-mer frequency, TF over GST control)","1.23 fold enrichment (6-mer frequency, TF over GST control)"
TTATCC,"1.44 fold enrichment (6-mer frequency, TF over GST control)","1.38 fold enrichment (6-mer frequency, TF over GST control)","1.51 fold enrichment (6-mer frequency, TF over GST control)","1.76 fold enrichment (6-mer frequency, TF over GST control)","1.44 fold enrichment (6-mer frequency, TF over GST control)","1.56 fold enrichment (6-mer frequency, TF over GST control)","1.51 fold enrichment (6-mer frequency, TF over GST control)","1.47 fold enrichment (6-mer frequency, TF over GST control)"
GCATTT,"1.31 fold enrichment (6-mer frequency, TF over GST control)","1.35 fold enrichment (6-mer frequency, TF over GST control)","1.34 fold enrichment (6-mer frequency, TF over GST control)","1.36 fold enrichment (6-mer frequency, TF over GST control)","1.31 fold enrichment (6-mer frequency, TF over GST control)","1.4 fold enrichment (6-mer frequency, TF over GST control)","1.36 fold enrichment (6-mer frequency, TF over GST control)","1.39 fold enrichment (6-mer frequency, TF over GST control)"
AATACT,"1.19 fold enrichment (6-mer frequency, TF over GST control)","1.24 fold enrichment (6-mer frequency, TF over GST control)","1.23 fold enrichment (6-mer frequency, TF over GST control)","1.15 fold enrichment (6-mer frequency, TF over GST control)","1.31 fold enrichment (6-mer frequency, TF over GST control)","1.37 fold enrichment (6-mer frequency, TF over GST control)","1.28 fold enrichment (6-mer frequency, TF over GST control)","1.4 fold enrichment (6-mer frequency, TF over GST control)"
CGATTC,"1.09 fold enrichment (6-mer frequency, TF over GST control)","1.18 fold enrichment (6-mer frequency, TF over GST control)","1.24 fold enrichment (6-mer frequency, TF over GST control)","1.13 fold enrichment (6-mer frequency, TF over GST control)","1.06 fold enrichment (6-mer frequency, TF over GST control)","1.11 fold enrichment (6-mer frequency, TF over GST control)","1.23 fold enrichment (6-mer frequency, TF over GST control)","1.11 fold enrichment (6-mer frequency, TF over GST control)"
CTAATT,"1.27 fold enrichment (6-mer frequency, TF over GST control)","1.23 fold enrichment (6-mer frequency, TF over GST control)","1.37 fold enrichment (6-mer frequency, TF over GST control)","1.17 fold enrichment (6-mer frequency, TF over GST control)","1.23 fold enrichment (6-mer frequency, TF over GST control)","1.22 fold enrichment (6-mer frequency, TF over GST control)","1.19 fold enrichment (6-mer frequency, TF over GST control)","1.33 fold enrichment (6-mer frequency, TF over GST control)"
TATCCA,"1.27 fold enrichment (6-mer frequency, TF over GST control)","1.28 fold enrichment (6-mer frequency, TF over GST control)","1.28 fold enrichment (6-mer frequency, TF over GST control)","1.21 fold enrichment (6-mer frequency, TF over GST control)","1.34 fold enrichment (6-mer frequency, TF over GST control)","1.27 fold enrichment (6-mer frequency, TF over GST control)","1.23 fold enrichment (6-mer frequency, TF over GST control)","1.2 fold enrichment (6-mer frequency, TF over GST control)"
TTCGGT,"1.18 fold enrichment (6-mer frequency, TF over GST control)","1.11 fold enrichment (6-mer frequency, TF over GST control)","1.16 fold enrichment (6-mer frequency, TF over GST control)","1.13 fold enrichment (6-mer frequency, TF over GST control)","1.15 fold enrichment (6-mer frequency, TF over GST control)","1.06 fold enrichment (6-mer frequency, TF over GST control)","1.07 fold enrichment (6-mer frequency, TF over GST control)","1.22 fold enrichment (6-mer frequency, TF over GST control)"
TCCTTT,"1.62 fold enrichment (6-mer frequency, TF over GST control)","1.85 fold enrichment (6-mer frequency, TF over GST control)","1.67 fold enrichment (6-mer frequency, TF over GST control)","1.76 fold enrichment (6-mer frequency, TF over GST control)","1.59 fold enrichment (6-mer frequency, TF over GST control)","2 fold enrichment (6-mer frequency, TF over GST control)","1.78 fold enrichment (6-mer frequency, TF over GST control)","1.76 fold enrichment (6-mer frequency, TF over GST control)"
CTGCTG,"1.08 fold enrichment (6-mer frequency, TF over GST control)","1.3 fold enrichment (6-mer frequency, TF over GST control)","1.36 fold enrichment (6-mer frequency, TF over GST control)","1.26 fold enrichment (6-mer frequency, TF over GST control)","1.13 fold enrichment (6-mer frequency, TF over GST control)","1.27 fold enrichment (6-mer frequency, TF over GST control)","1.27 fold enrichment (6-mer frequency, TF over GST control)","1.22 fold enrichment (6-mer frequency, TF over GST control)"
TTGTTC,"1.63 fold enrichment (6-mer frequency, TF over GST control)","1.44 fold enrichment (6-mer frequency, TF over GST control)","1.33 fold enrichment (6-mer frequency, TF over GST control)","1.48 fold enrichment (6-mer frequency, TF over GST control)","1.44 fold enrichment (6-mer frequency, TF over GST control)","1.55 fold enrichment (6-mer frequency, TF over GST control)","1.52 fold enrichment (6-mer frequency, TF over GST control)","1.46 fold enrichment (6-mer frequency, TF over GST control)"
AATGCT,"1.16 fold enrichment (6-mer frequency, TF over GST control)","1.15 fold enrichment (6-mer frequency, TF over GST control)","1.2 fold enrichment (6-mer frequency, TF over GST control)","1.11 fold enrichment (6-mer frequency, TF over GST control)","1.1 fold enrichment (6-mer frequency, TF over GST control)","1.24 fold enrichment (6-mer frequency, TF over GST control)","1.14 fold enrichment (6-mer frequency, TF over GST control)","1.32 fold enrichment (6-mer frequency, TF over GST control)"
